About 83,000 compounds went through this panel and 20% of them were active in at least one assay; those are over-represented in the sample as a whole.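 48-hour exposure, single concentration, 96-well plates; percent growth endpoint where 0 means no net growth. Active: below 10.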 Calls of active or inactive are those of the source.
Columns and labels:
Assay in all cases: NCI-60 one-dose screen, 48 h (100 = growth as untreated, 0 = no growth, -100 = all killed)
Settings in all cases: 10 µM unless noted
[1] = system: NCI-H23 lung
[2] = system: NCI-H226 lung
[3] = system: NCI-H322M lung
[4] = system: HOP-62 NSCLC
[5] = system: NCI-H460 lung
[6] = system: HOP-92 NSCLC
[7] = system: NCI-H522 lung
[8] = system: A549/ATCC NSCLC
[9] = system: 786-0 renal
[10] = system: COLO 205 colon
[11] = system: DU-145 prostate
[12] = system: K-562 leukemia
[13] = system: MALME-3M melanoma
[14] = system: MDA-MB-231 breast
[15] = system: RXF 393 renal
[16] = system: SF-268 CNS
[17] = system: SF-295 CNS
[18] = system: SF-539 CNS
[19] = system: UACC-257 melanoma
[20] = system: M14 melanoma

Measured: growth

CN(C)Cc1ccc(NC(=O)c2cncc(C#Cc3cnc(N)c4ncccc34)c2)cc1F
active: [9] -71.8% | [12] -4.46% | [14] -73.1% | [20] -84.5%
inactive: [1] 78.1% | [2] 130% | [3] 109% | [4] 96.5% | [5] 67.4% | [6] 80.7% | [7] 100% | [8] 65.7% | [10] 49.5% | [11] 86.8% | [13] 65.6% | [15] 40.1% | [16] 94% | [17] 95.9% | [18] 95.4% | [19] 88.7%

COc1ccc(/C=N/NC(=O)CCN2c3ccccc3Sc3ccccc32)cc1
inactive: [1] 75.6% | [2] 86.5% | [3] 83.4% | [4] 75.3% | [5] 85.4% | [6] 62.7% | [7] 62.1% | [8] 77.6% | [9] 91.5% | [10] 88.5% | [11] 102% | [12] 24% | [13] 71.7% | [14] 76.6% | [15] 66.6% | [16] 96.7% | [17] 68.8% | [18] 85.2% | [19] 99.8% | [20] 65.4%

CC(C)(C)n1cc(-c2ccnc(NCCCNS(=O)(=O)c3ccc(F)cc3)c2)c(-c2cccc(F)c2)n1
inactive: [1] 67.5% | [2] 60.1% | [3] 91.3% | [4] 92.2% | [5] 36.1% | [6] 67.5% | [7] 57.2% | [8] 43.5% | [9] 66.7% | [10] 32.6% | [11] 77.7% | [12] 18.1% | [13] 85.4% | [14] 75.6% | [15] 68% | [16] 74.3% | [17] 74% | [18] 68.7% | [19] 89.2% | [20] 53.8%

COc1ccc(C(c2cc(OC)c(OC)c(OC)c2)N2CCN(c3ccccc3)CC2)cc1 (stereo unspecified)
inactive: [1] 84.4% | [2] 101% | [3] 83.7% | [4] 88.9% | [5] 96.9% | [6] 86.7% | [7] 56.5% | [8] 85.7% | [9] 101% | [10] 92.7% | [11] 113% | [12] 41.6% | [13] 99.7% | [14] 92.3% | [15] 96.2% | [16] 95.8% | [17] 92.3% | [18] 94.4% | [19] 81.3% | [20] 76.3%

CC(=O)n1nc(C(=O)OC(C)C)c2cc(C)c(C)cc21
inactive: [1] 95.2% | [2] 96.4% | [3] 101% | [4] 92.1% | [5] 98.7% | [6] 67.1% | [7] 88.8% | [8] 82.2% | [9] 80.9% | [10] 102% | [11] 105% | [12] 91.1% | [13] 95% | [14] 102% | [15] 118% | [16] 102% | [17] 89.8% | [18] 107% | [19] 92.3% | [20] 93.7%

O=C1/C(=C\c2cn(-c3ccccc3)nc2-c2ccc(-c3cccs3)cc2)CCc2ccccc21
inactive: [1] 71.4% | [2] 74.4% | [3] 98.5% | [4] 75.5% | [5] 47.1% | [6] 78.7% | [7] 24.7% | [8] 60.4% | [9] 73.2% | [10] 74.6% | [11] 85.8% | [12] 17.6% | [13] 65.4% | [14] 67.5% | [15] 58.1% | [16] 70.5% | [17] 54.8% | [18] 72% | [19] 83.3% | [20] 39.1%

C#Cc1cccc(Nc2ncnc3ccc(-c4cnc(N)nc4)cc23)c1
inactive: [1] 50% | [2] 53.2% | [4] 28.4% | [5] 37.8% | [6] 15% | [7] 10.5% | [8] 35.9% | [9] 36.3% | [10] 52.6% | [11] 18.9% | [12] 53.2% | [14] 12.8% | [16] 32.7% | [17] 26.2% | [18] 32.4% | [19] 80.7% | [20] 36.8%
active: [3] -7.64% | [13] 9.03% | [15] -15.3%

c1cc2[nH]ncc2cc1-c1nc2ccc3[nH]ncc3c2c2c1CCCC2
inactive: [1] 12.9% | [2] 29.4% | [3] 23.7% | [4] 22.7% | [5] 13.6% | [6] 16.9% | [9] 19.7% | [11] 23.3% | [12] 15.3% | [13] 12.1% | [14] 31.1% | [16] 25.1% | [17] 19.4% | [19] 20.2%
active: [7] -28.2% | [8] 5.84% | [10] 3.57% | [15] -15.8% | [18] -7.82% | [20] 2.16%

COc1ccc(OC)c(-c2c(C#N)c(-c3cccs3)nc3c2c(-c2ccccc2)nn3-c2ccccc2)c1
inactive: [1] 105% | [2] 102% | [3] 110% | [4] 105% | [5] 101% | [6] 106% | [7] 87.8% | [8] 101% | [9] 103% | [10] 110% | [11] 111% | [12] 106% | [13] 106% | [14] 105% | [15] 109% | [16] 97.4% | [17] 101% | [18] 93.5% | [19] 105% | [20] 105%

Cc1cccnc1NC(=S)Nc1ncccc1C
inactive: [1] 99.2% | [2] 100% | [3] 107% | [4] 109% | [5] 107% | [6] 109% | [7] 88.9% | [8] 110% | [9] 90.1% | [10] 116% | [11] 113% | [12] 65.3% | [13] 113% | [14] 112% | [15] 92.3% | [16] 108% | [17] 81.2% | [18] 107% | [19] 116% | [20] 102%

Cc1nc2sc(C(=O)Nc3ccccc3)c(N)c2cc1C(=O)c1ccccc1
active: [5] 6.08% | [10] -25% | [15] -0.48% | [17] -9.52%
inactive: [1] 64.4% | [2] 31.3% | [3] 39.4% | [4] 34.5% | [6] 59.8% | [7] 50.2% | [9] 44.4% | [11] 56.1% | [12] 32.4% | [13] 68.3% | [14] 58% | [16] 47.8% | [18] 33.4% | [19] 49.8% | [20] 39.8%

CCCCN[C@H]1CC[C@@]2(C)[C@@H](CC[C@@]3(C)[C@H]2[C@H](O)C[C@H]2/C(=C(\CCC=C(C)C)C(=O)OC)[C@@H](OC(C)=O)C[C@@]23C)[C@@H]1C
inactive: [1] 90.5% | [2] 98% | [3] 97.2% | [4] 103% | [5] 100% | [6] 86.5% | [7] 93% | [9] 99.2% | [10] 104% | [11] 112% | [12] 30.5% | [13] 96.9% | [14] 114% | [15] 103% | [16] 100% | [17] 99% | [18] 99.3% | [19] 98.1% | [20] 96.2%

CCCCCCCCn1ccc2cc(NC(=O)Cn3cc(CN4CCCCC4)nn3)ccc21
inactive: [1] 75% | [2] 79.4% | [3] 17.6% | [4] 58.6% | [6] 38.1% | [7] 10.3% | [11] 52.2% | [16] 21.3%
active: [5] -50.6% | [9] -68.5% | [10] -80% | [12] -13.5% | [13] -88.3% | [14] -37.1% | [15] -72% | [17] -66.5% | [18] -42.3% | [19] -49.5% | [20] -79.8%

COC(=O)c1cc(-c2ccccc2)[nH]c1N/N=C/c1c(Cl)cccc1Cl
active: [4] -28.2% | [5] -3.25% | [7] -41.9% | [9] 9.31% | [11] -5.4% | [12] -21.8% | [13] -15.2% | [15] -18.7% | [17] -59.5% | [18] -33.3% | [20] -12.3%
inactive: [1] 14.2% | [2] 37.9% | [3] 34.6% | [6] 10.5% | [10] 12.5% | [14] 10.5% | [16] 33.1% | [19] 51%
